# Data reported in PubChem BioAssay (NCATS).
# Inconclusive results are not listed. A call without a number means that no potency is given here. The source made the active and inactive calls. Calls follow the shape of the dose curve; as a rule, active = well fitted cell-killing curve with a large enough effect; inconclusive = small, poorly fitted or top-dose-only effect, or effect the other way; inactive = flat fitted curve, though single readings scatter.
# Test system: CAOV3
# Test: Primary qHTS to identify gynecologic anti-cancer compounds using libraries of approved drugs and bioactive compounds (AID 1345084); also: nearly all actives have a fitted effect of over 55% in size
# Settings: Gynecologic cancer cell panel viability, ATPlite luminescence, 48 h; series mostly up to 57.5 µM
# Procedure, shortened: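 Luminescence from the ATPlite ATP-monitoring reagent indicates viable cell number; lower signal means cytotoxicity. Cells received compound 16 h after seeding and were exposed for 48 h across five concentrations.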
Structure (SMILES),Potency,"activity change, negative = cytotoxicity"
C/C(=C\CCC1(C)C2CCC(C2)C1(C)O)C(=O)O (centres undefined),inactive,
CC(=O)O[C@@H]1c2c3c(cc(O)c2C(=O)O[C@@H]1C)O[C@@]1(C)[C@@H](O)C[C@H]2C(C)(C)C(=O)C=C[C@]2(C)[C@@H]1C3,inactive,
COc1ccccc1Oc1ccc(N(Cc2cccnc2)S(=O)(=O)CC(F)(F)F)cc1,inactive,
CC(C)C(NC(=O)c1ccc2ccccc2n1)C(=O)NC(CC(=O)O)C(=O)COc1c(F)cccc1F (centres undefined),inactive,
CC(C)=CCC[C@](C)(O)[C@H]1CC[C@]2(C)[C@@H]1[C@H](O)CC1[C@@]3(C)CC[C@H](O)C(C)(C)C3[C@@H](O[C@@H]3O[C@H](CO)[C@@H](O)[C@H](O)[C@H]3O[C@@H]3OC[C@@H](O)[C@H](O)[C@H]3O)C[C@]12C (some centres undefined),inactive,
C=CC[C@]12C[C@@H](OC)C(=O)C(OC)=C1O[C@@H](c1cc(OC)c3c(c1)OCO3)[C@@H]2C,inactive,
CC(C)O[C@@H]1O[C@H](CO)[C@@H](O)[C@H](O)[C@H]1O,inactive,
C[C@@H]1CN(Cc2ncccn2)C[C@H]1c1nc2c(cnn2C2CCOCC2)c(=O)[nH]1,inactive,
CN[C@H](CC(C)C)C(=O)N[C@H]1C(=O)N[C@@H](CC(N)=O)C(=O)N[C@H]2C(=O)N[C@H]3C(=O)N[C@H](C(=O)N[C@H](C(=O)O)c4cc(O)cc(O)c4-c4cc3ccc4O)[C@H](O[C@H]3C[C@](C)(N)[C@@H](O)[C@H](C)O3)c3ccc(c(Cl)c3)Oc3cc2cc(c3O[C@@H]2O[C@H](CO)[C@@H](O)[C@H](O)[C@H]2O[C@H]2C[C@](C)(NCc3ccc(-c4ccc(Cl)cc4)cc3)[C@@H](O)[C@H](C)O2)Oc2ccc(cc2Cl)[C@H]1O,inactive,
C=C1CC[C@H]2[C@@](C)(CCC(O)[C@@]2(C)CO)[C@@H]1CCC1=CCOC1=O (some centres undefined),inactive,
CC1CCC2(C=O)C(CO)=CCCC2C1(C)CC(=O)O (centres undefined),inactive,
C=CC1(C)C=C2CCC3C(C)(C)C(O[C@@H]4O[C@@H](CO)[C@H](O)[C@H]4O)CCC3(C)C2CC1O[C@@H]1O[C@H](C)[C@H](O)[C@H](O)[C@H]1O (some centres undefined),inactive,
C/C(=C\CC[C@@H](C)[C@H]1CC(O)[C@@]2(C)C3CC[C@H]4C(C)(C)[C@@H](OC5OCC(O)C(O)C5OC5OC(CO)C(O)C(O)C5O)CC[C@@]45C[C@@]35CC(O)[C@]12C)C(=O)O (some centres undefined),inactive,
CC(C)(C)NCCCNC(=O)c1cccc(Br)c1,inactive,
CC(=O)OC1C[C@]2(C)C(O)CC(C)=C[C@H](OC(=O)c3ccc(O)cc3)C2[C@]1(O)C(C)C (some centres undefined),inactive,
C=C1CC[C@@H]2[C@](C)(CO[C@@H]3O[C@H](CO)[C@@H](O)[C@H](O)[C@H]3O)[C@H](O)CC[C@@]2(C)[C@@H]1C/C=C1/C(=O)OC[C@H]1O,inactive,
COC(=O)/C=C/C12COC(C)(C)C1C(O)C(OC(C)=O)C1(C)C2CCC2(C)C(c3ccoc3)OC(=O)C3OC321 (centres undefined),inactive,
CC1CC(=O)C2=C(CCC3(O)C(O)c4c(O)cccc4C(=O)C23O)C1 (centres undefined),inactive,
COC(=O)c1ccccc1O[C@@H]1O[C@H](CO)[C@@H](O)[C@H](O)[C@H]1O[C@@H]1O[C@@H](C)[C@H](O)[C@@H](O)[C@H]1O,inactive,
CCc1ccc(Cc2ccc3c(c2)[C@]2(OC3)O[C@H](CO)[C@@H](O)[C@H](O)[C@H]2O)cc1,inactive,

Structure (SMILES),Potency,"activity change, negative = cytotoxicity"
OC[C@H]1O[C@@H](Oc2ccccc2)[C@H](O)[C@@H](O)[C@@H]1O,inactive,
COc1cc2c(cc1OC)CC(=O)N(CCCNC[C@H]1Cc3cc(OC)c(OC)cc31)CC2,inactive,
COc1cc(O)c([C@@H](CC(=O)N2CC(C)CC(C)C2)c2ccc3c(c2)OCO3)c(OC)c1 (some centres undefined),inactive,
C=CC/C=C\C/C=C\CCCCCCCc1cccc(O)c1C(=O)O,inactive,
Cc1ccc(-c2ccc3c(ccc4sc5c(c43)NC[C@@H](C)NC5=O)n2)cn1,inactive,
C[C@@H]1C(=O)OC[C@H]2C(C(=O)O)=C[C@@H]3CC(C)(C)C[C@]312,inactive,
C[C@H]1CC(=O)Nc2cccc(-c3cnn(C(C)(C)C)c3)c2N1,inactive,
COC(=O)C(C)C1CCC2(C)C(=O)C=CC(C)(O)C2C1O (centres undefined),inactive,
CC(=O)O[C@@H]1[C@@H](OC(=O)/C=C/c2ccccc2)[C@@H](OC(C)=O)[C@H](O[C@H]2[C@@H]3C=CO[C@@H](O[C@@H]4O[C@H](CO)[C@@H](O)[C@H](O)[C@H]4O)[C@@H]3[C@@]3(CO)O[C@@H]23)O[C@H]1C,inactive,
COc1cccc(C(=O)N2CCN(C(=O)COc3cccc(C)c3)CC2)c1OC,inactive,
C=C[C@H]1C(O[C@@H]2O[C@H](CO)[C@@H](O)[C@H](O)[C@H]2O)OC=C2C(=O)N3CCc4c([nH]c5ccccc45)[C@H]3C[C@H]21 (some centres undefined),inactive,
C/C=C(/COC(=O)/C(C)=C/C)C(=O)OC(CC)c1ccc(OC)c(OC)c1 (centres undefined),inactive,
C=C1[C@H](OC(C)=O)[C@H]2[C@@H](OC(C)=O)[C@](C)(OC(C)=O)C[C@]2(OC(C)=O)C(=O)[C@H](C)/C=C/C(C)(C)C(=O)[C@H](OC(=O)C(C)C)[C@H]1OC(C)=O,inactive,
C=CC(C)(C)C12C=C(OC)C(=O)N3C(C(C)C)C(=O)NC31N(OC)c1ccccc12 (centres undefined),inactive,
C/C1=C\CC[C@]2(C)O[C@@H]2[C@H](O)[C@H](C(C)C)[C@H](OC(=O)/C=C/c2ccccc2)C1,inactive,
c1ccc(N2CCN(CCc3nn[nH]n3)CC2)cc1,inactive,
C=C1CC2C(C)(CCC(=O)O)C(C(C)(C)O)CCC2(C)C2C(=O)OC(C)(C(=O)OC)C(=O)C12C (centres undefined),inactive,
CC(C)=CCCC1(C)C=Cc2c(c(C)cc3c2[nH]c2ccccc23)O1 (centres undefined),inactive,
CC1(C)CC[C@]2(C(=O)O[C@@H]3O[C@H](CO[C@@H]4O[C@H](CO)[C@@H](O)[C@H](O)[C@H]4O[C@@H]4O[C@H](CO)[C@H](O)[C@H](O)[C@H]4O)[C@@H](O)[C@H](O[C@@H]4O[C@H](CO)[C@@H](O)[C@H](O)[C@H]4O)[C@H]3O)CC[C@]3(C)C(=CCC4[C@@]5(C)CC[C@H](O[C@@H]6OC[C@@H](O)[C@H](O)[C@H]6O)[C@@](C)(C(=O)O)C5CC[C@]43C)[C@@H]2C1 (some centres undefined),,6.72% [at 6.55 µM] (inactive)
